# From PubChem BioAssay AID1347131 (National Center for Advancing Translational Sciences (NCATS), 2019)
# Screen size: about 410,000 compounds; about 2,000 (0.49%) were called active. Inconclusive results (about 8%) are left out. Calls follow the shape of the full dose curve; tested in HEK293 reporter line. Shown is part of a subset that was picked to be rich in actives.
# Assay: qHTS Assay for Foot and Mouth Disease Virus Antivirals: Primary Screen against the MLPCN compound library; also: nearly all actives have a fitted effect of over 55% in size
# Settings: FMDV antiviral cell-based qHTS; series mostly up to 57.9 µM; activity, negative = inhibition: at the top concentration
# Potency is read from the fitted curve at half-maximal effect.
Compound,"activity, negative = inhibition",Potency
CCCCn1nc2cc(C(=O)NCC34CC5CC(CC(C5)C3)C4)ccc2c1OC,-35.6% (inactive),–
O=S(=O)(N/N=C\c1cccc(F)c1)c1ccccc1,113% (inactive),–
CC(C)(C)n1ncc2c(=O)n(Cc3c(Cl)cccc3Br)cnc21,-48.1% (inactive),–
O=C(O)c1ccccc1-c1nc2ccccc2n1-c1ccccc1,-31.7% (inactive),–
CCOc1cc(/C=C2\C(=O)N(c3ccc(C(N)=O)cc3)N=C2C)ccc1OC(=O)c1cccs1,-38% (inactive),–
Cc1ccc2c(c1)Cc1nc3ccccc3nc1-2,–,14.1 µM (active)
Cc1ccc(Nc2c(C(C)C)c(C)c(C#N)c3nc4ccccc4n23)cc1,-30.2% (inactive),–
CCC(C)n1c(S(=O)(=O)O)nc2ccccc21 (configuration not stated),-41.2% (inactive),–
C=CC[C@@H](CC(=O)OC(C)(C)C)C(=O)OC[C@@H]1CCCN1C(=O)[C@@H](CC=C)CC(=O)N[C@@H](CO)Cc1ccccc1,-31% (inactive),–
COc1cc(SC)ccc1C(=O)Nc1ccc(Br)cn1,–,8.91 µM (active)
CC1(C)Cc2ccccc2-c2nnc(SCC(=O)N3CCN(c4ccccc4)CC3)n21,–,7.94 µM (active)
COc1ccc([N+](=O)[O-])cc1NC(=O)C(C)OC(=O)C1CCCC1 (configuration not stated),-48.6% (inactive),–
Cc1ccc(CC2CC(=O)N(Cc3ccco3)C2=O)cc1 (configuration not stated),-35.1% (inactive),–
O=C(NC(=S)Nc1ccc2c(c1)OCO2)c1ccc(Cl)cc1,111% (inactive),–
COc1ccc(CNC(=O)C[C@H]2C[C@H](C(=O)N(C(C)C)C(C)C)[C@@]3(C)c4[nH]c5ccc(Cl)cc5c4CCN3C2=O)cc1OC,-38.9% (inactive),–
CCSc1ncc(Cl)c(C(=O)N(Cc2ccccc2Cl)C2CCS(=O)(=O)C2)n1 (configuration not stated),-33.9% (inactive),–
CC(=O)c1ccc(-c2cc([C@H]3[C@H]4C=CC[C@@H](C)[C@@H]4C(=O)N3Cc3ccccc3)ccc2F)cc1,-38.5% (inactive),–
Brc1ccccc1CN1CCN(Cc2c[nH]c3ccccc23)CC1,-41.3% (inactive),–
CCC(Sc1nc(C)cc(C)n1)C(=O)O (configuration not stated),-22.8% (inactive),–
N#C/C(=C/c1ccc(N2CCOCC2)o1)c1nc2ccccc2[nH]1,–,8.91 µM (active)
CCOc1ccc(S(=O)(=O)N2CCN(C(=O)c3cc(C4CC4)nn3-c3ccccc3)CC2)cc1,-36.7% (inactive),–
O=C1NC(=O)N(CCc2ccc(F)cc2)C(=O)/C1=C/C=C/c1ccccc1,–,10 µM (active)
O=C(CCS(=O)(=O)c1ccccc1)Nc1ccccc1-c1nc2ccccc2s1,-30.5% (inactive),–
O=C(NCc1ccc(F)cc1)c1cc(Sc2ccc(F)cc2F)nc2ccccc12,-34% (inactive),–
Cc1ccc(Nc2nc(N)nc(CN3CCN(c4ccccc4F)CC3)n2)cc1,-33% (inactive),–
O=C1CN=C(c2ccc(Br)cc2)c2c(sc3c2CCCC3)N1CCN1CCCCC1,-32% (inactive),–
COc1ccc(Br)cc1CNC(=O)CCc1nc(-c2ccc(C)cc2)no1,-32.7% (inactive),–
